# Several values for one entry are separate records, joined by “and”; a condition that tells them apart may be missing. Identical values can stand only once. Results filed as inconclusive are left out. Where a call stands in place of a potency, no number is given. The source holds several records for some structures; these can differ, active in one and inactive in another. Activity calls are given as the source filed them. Unless noted, calls come from the whole dose curve; as a rule, active = well fitted curve in the direction sought with a large enough effect in the repeat runs; inconclusive = weak or mixed curves; inactive = no such curve, though single readings can be large; an effect the other way counts as inactive or inconclusive.
# Legend:
# [1] = qHTS assay to identify aromatase inhibitors - cell viability counter screen (AID 743084); settings: MCF-7 aro ERE viability, CellTiter-Fluor, 24 h; series mostly up to 70.3 µM;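 note: cells stimulated with testosterone during compound exposure; nearly all actives have a fitted effect of over 55% in size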; note: potency is the fitted concentration of half-maximal effect
# [2] = molecular target: Aryl hydrocarbon receptor (Homo sapiens) (UniProt P35869); assay: qHTS assay to identify small molecule that activate the aryl hydrocarbon receptor (AhR) signaling pathway (AID 743085); settings: HepG2 AhR-luc (HG2L7.5c1), luciferase, 24 h; series mostly up to 70.3 µM; note: nearly all actives have a fitted effect of over 15% in size; note: potency is the fitted concentration of half-maximal effect;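 for activation: HG2L7.5c1 human HepG2 liver cells with stably integrated DRE-driven firefly reporter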
# Method in brief: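 HepG2 cells stably carrying a 20-DRE firefly luciferase reporter (HG2L7.5c1) treated with compound for 24 hr at 37C. Luciferase read by ONE-Glo luminescence, with CellTiter-Fluor viability read first.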
# [3] = qHTS assay to identify small molecule that activate the aryl hydrocarbon receptor (AhR) signaling pathway - cell viability counter screen (AID 743086); settings: HepG2-AhR-luc viability, CellTiter-Fluor, 24 h; series mostly up to 70.3 µM; note: nearly all actives have a fitted effect of over 45% in size; note: potency is the fitted concentration of half-maximal effect
# Method in brief: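 HepG2-AhR-luc (HG2L7.5c1) cells, 4000/well, treated 24 h at 37 C with compound; viability measured as CellTiter-Fluor fluorescence after 30 min in the same wells as the luciferase read.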
# [4] = molecular target: Peroxisome proliferator-activated receptor gamma (Homo sapiens) (UniProt P37231); assay: qHTS assay to identify small molecule agonists of the peroxisome proliferator-activated receptor gamma (PPARg) signaling pathway (AID 743094; active = well fitted activation curve with a large enough effect in the signal ratio in the repeat runs, not every such curve was filed as active; the % refers to the signal ratio; note: potency is the fitted concentration of half-maximal effect); settings: HEK293H PPARg-UAS-bla, beta-lactamase FRET ratio, 17 h; series mostly up to 57 µM
# Method in brief: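 GeneBLAzer PPARg UAS-bla HEK293H cells were plated, rested 5 h, then exposed to compounds for 17 h at 37C. Beta-lactamase activity was read by LiveBLAzer B/G FRET substrate fluorescence after 1 h at room temperature.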
# [5] = molecular target: Peroxisome proliferator-activated receptor gamma (Homo sapiens) (UniProt P37231); assay: qHTS assay to identify small molecule antagonists of the peroxisome proliferator-activated receptor gamma (PPARg) signaling pathway (AID 743191; calls by dose curve; note: nearly all actives have a fitted effect of over 30% in size; note: potency is the fitted concentration of half-maximal effect); settings: HEK293H PPARg-UAS-bla, beta-lactamase ratio, antagonist, 17 h; series mostly up to 62.6 µM
# Method in brief: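 GeneBLAzer PPARg UAS-bla HEK293H cells, 5 h post-plating, exposed to compounds 17 h at 37C. LiveBLAzer B/G FRET substrate added for 1 h at room temperature; beta-lactamase reporter read by fluorescence intensity.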
# [6] = qHTS assay to identify small molecule antagonists of the peroxisome proliferator-activated receptor gamma (PPARg) signaling pathway - cell viability counter screen (AID 743194); settings: PPARg-bla HEK293H viability, CellTiter-Glo luminescence, 17 h, co-treated with 50 nM rosiglitazone; series mostly up to 62.6 µM; note: nearly all actives have a fitted effect of over 55% in size
# Method in brief: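 Cytotoxicity counter screen in PPARg-bla HEK293H cells, same wells as reporter assay. Compounds plus 50 nM rosiglitazone (final) for 17 h at 37 C, then viability read by CellTiter-Glo luminescence.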
# [7] = qHTS assay for small molecule agonists of the antioxidant response element (ARE) signaling pathway (AID 743202; active = well fitted activation curve with a large enough effect in the signal ratio in the repeat runs, not every such curve was filed as active; the % refers to the signal ratio; note: potency is the fitted concentration of half-maximal effect); settings: HepG2 ARE-bla reporter, beta-lactamase FRET, 16 h; series mostly up to 73.3 µM
# Method in brief: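 Agonist mode reporter screen: HepG2 cells with ARE-controlled beta-lactamase are incubated with test compounds for 16 h at 37 C, and beta-lactamase activity is measured as fluorescence of cleaved B/G FRET substrate.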
# [8] = qHTS assay for small molecule agonists of the antioxidant response element (ARE) signaling pathway - cell viability counter screen (AID 743203; calls by dose curve; note: nearly all actives have a fitted effect of over 55% in size; note: potency is the fitted concentration of half-maximal effect); settings: ARE-bla HepG2 viability, CellTiter-Glo luminescence, 16 h; series mostly up to 73.3 µM
# Method in brief: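 ARE-bla HepG2 cells were plated, rested 5 h at 37C/5% CO2, then exposed to compounds in DMSO for 16 h. Viability was read as CellTiter-Glo luminescence after 30 min at room temperature, in the same wells as the ARE screen.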
# [9] = qHTS assay for small molecule activators of the heat shock response signaling pathway (AID 743210; active = well fitted activation curve with a large enough effect in the signal ratio in the repeat runs, with a control signal flat, not every such curve was filed as active; the % refers to the signal ratio;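 note: HeLa cells with beta-lactamase reporter driven by heat shock elements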); settings: HeLa HSE-bla reporter, beta-lactamase ratio, 5 h; series mostly up to 62.6 µM
# Method in brief: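 Quantitative high-throughput format using an engineered HeLa line in which heat shock response elements drive beta-lactamase; after 5 h with compound, cells received a B/G FRET substrate and fluorescence was read.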
# [10] = qHTS assay for small molecule activators of the heat shock response signaling pathway - cell viability counter screen (AID 743209); settings: HSE-bla HeLa viability, CellTiter-Glo luminescence, 5 h; series mostly up to 62.6 µM; note: nearly all actives have a fitted effect of over 50% in size
# Method in brief: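 HSE-bla HeLa cells plated overnight, then exposed to Tox21 compounds (23 nL in DMSO) for 5 h at 37 C. After the bla reporter read, CellTiter-Glo was added in the same wells and luminescence read after 30 min at room temperature.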
# Chain of Aryl hydrocarbon receptor (Homo sapiens) (P35869 whole entry, looked up): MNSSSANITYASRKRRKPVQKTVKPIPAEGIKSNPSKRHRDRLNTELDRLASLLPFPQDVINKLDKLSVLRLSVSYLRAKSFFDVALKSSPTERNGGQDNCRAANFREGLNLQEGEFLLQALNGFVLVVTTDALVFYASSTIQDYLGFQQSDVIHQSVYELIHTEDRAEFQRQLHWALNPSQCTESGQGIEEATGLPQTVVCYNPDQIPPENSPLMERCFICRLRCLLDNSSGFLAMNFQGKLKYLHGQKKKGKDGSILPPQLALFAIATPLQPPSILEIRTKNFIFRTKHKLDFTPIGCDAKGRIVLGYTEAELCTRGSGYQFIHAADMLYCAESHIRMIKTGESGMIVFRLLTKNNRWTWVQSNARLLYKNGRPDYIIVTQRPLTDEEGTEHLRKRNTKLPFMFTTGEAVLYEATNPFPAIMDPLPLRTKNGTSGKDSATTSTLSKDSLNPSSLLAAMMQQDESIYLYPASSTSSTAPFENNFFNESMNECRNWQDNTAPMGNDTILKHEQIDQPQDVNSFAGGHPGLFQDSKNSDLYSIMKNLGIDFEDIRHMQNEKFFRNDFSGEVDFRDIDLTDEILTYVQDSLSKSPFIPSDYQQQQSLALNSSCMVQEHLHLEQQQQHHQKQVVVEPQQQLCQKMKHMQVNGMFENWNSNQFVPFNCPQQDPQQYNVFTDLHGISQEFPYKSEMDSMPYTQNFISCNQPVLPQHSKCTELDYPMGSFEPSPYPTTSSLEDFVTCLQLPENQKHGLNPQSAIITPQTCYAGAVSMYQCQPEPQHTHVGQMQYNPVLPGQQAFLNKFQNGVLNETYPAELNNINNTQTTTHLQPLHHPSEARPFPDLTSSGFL
# Chain of Peroxisome proliferator-activated receptor gamma (Homo sapiens) (P37231 whole entry, looked up): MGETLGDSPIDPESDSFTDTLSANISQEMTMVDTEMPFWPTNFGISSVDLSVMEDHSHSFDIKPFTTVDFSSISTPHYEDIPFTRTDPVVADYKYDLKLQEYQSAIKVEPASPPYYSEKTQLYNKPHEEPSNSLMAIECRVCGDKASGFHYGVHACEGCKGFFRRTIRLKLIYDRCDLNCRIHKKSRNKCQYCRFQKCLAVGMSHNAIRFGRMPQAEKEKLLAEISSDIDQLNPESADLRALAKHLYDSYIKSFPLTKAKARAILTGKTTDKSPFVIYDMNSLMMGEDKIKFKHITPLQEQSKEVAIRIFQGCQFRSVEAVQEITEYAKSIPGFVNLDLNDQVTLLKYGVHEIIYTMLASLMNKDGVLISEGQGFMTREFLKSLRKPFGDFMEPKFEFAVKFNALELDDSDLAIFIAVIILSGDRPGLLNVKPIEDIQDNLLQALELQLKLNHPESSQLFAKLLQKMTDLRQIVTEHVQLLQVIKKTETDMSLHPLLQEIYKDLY
SMILES,Potency [1],Potency [2],Potency [3],Potency [4],Potency [5],Potency [6],Potency [7],Potency [8],outcome [9],outcome [10]
O=C(O)Cc1cccc2ccccc12,inactive,inactive,inactive,27.5 µM (active),inactive,inactive,inactive,inactive,inactive,
CN(C)C=O,inactive,inactive,inactive,inactive,inactive,inactive,inactive,inactive,inactive,
CCOCCO,inactive,inactive,inactive,inactive,inactive,inactive,inactive,inactive,inactive,
CCOC(=O)C(C)(C)Oc1ccc(Cl)cc1,inactive,inactive,inactive,inactive,inactive,inactive,inactive,inactive,inactive,
Cc1cnc(NC(=O)C2=C(O)c3ccccc3S(=O)(=O)N2C)s1,inactive,inactive and 61.1 µM (active),inactive,inactive,inactive,inactive,,inactive,inactive,inactive
COC1=CC(=O)C[C@@H](C)[C@]12Oc1c(Cl)c(OC)cc(OC)c1C2=O,inactive,inactive,inactive,inactive and 48.5 µM (active),19.5 µM (active),inactive,,inactive,inactive,inactive
O=C(O)CCCCC1CCSS1 (stereo unspecified),inactive,inactive,inactive,inactive,inactive,inactive,,inactive,inactive,
C[C@]12CC[C@@H]3c4ccc(O)cc4C[C@@H](CCCCCCCCCS(=O)CCCC(F)(F)C(F)(F)F)[C@H]3[C@@H]1CC[C@@H]2O (stereo partly specified),inactive,inactive,inactive,inactive,inactive,inactive,,inactive,inactive,inactive
CCCCCCCCOc1ccc(C(=O)c2ccccc2)c(O)c1,inactive,inactive,inactive,inactive,inactive,inactive,inactive and 48.6 µM (active),inactive,inactive,
O=[N+]([O-])c1ccc(O)cc1,63.5 µM (active),inactive,54.5 µM (active) and inactive,inactive,inactive,inactive,inactive,inactive,inactive,
CCCCOC(=O)CCCCCCCCC(=O)OCCCC,inactive,inactive,inactive,inactive,inactive,inactive,inactive,inactive,inactive,
CN(C)Cc1cc(CN(C)C)c(O)c(CN(C)C)c1,inactive,inactive,inactive,inactive,inactive,inactive,inactive,inactive,inactive,
CCCCC/C(C=O)=C\c1ccccc1,inactive,inactive,inactive,inactive,inactive,inactive,inactive,inactive,inactive,inactive
C1CNCCN1,inactive,inactive,inactive,inactive,inactive,inactive,inactive,inactive,inactive,
COC(=O)C1CCC(C(=O)OC)CC1 (stereo unspecified),inactive,inactive,inactive,inactive,inactive,inactive,,inactive,inactive,
O=C(O)CN(CC(=O)O)CC(=O)O,inactive,,inactive,inactive,inactive,inactive,55.3 µM (active) and inactive,inactive,inactive,inactive
O=c1cc[nH]c(=O)[nH]1,,,inactive,,,inactive,inactive,inactive,inactive,
c1ccc2[nH]c(-c3cscn3)nc2c1,inactive,,inactive,inactive,inactive,inactive,inactive,inactive,inactive,inactive
NC(=O)NO,inactive,inactive,inactive,,,inactive,inactive,inactive,inactive,
CCCCOCCOCCSC#N,inactive,inactive,inactive,inactive,,inactive,inactive,inactive,,inactive
Cc1c(N(C)C)c(=O)n(-c2ccccc2)n1C,inactive,inactive,inactive,,,inactive,inactive,inactive,inactive,inactive
NC(=O)N/N=C/c1ccc([N+](=O)[O-])o1,inactive,inactive and 19.3 µM (active),inactive and 62.9 µM [cytotoxic] (active),inactive,,inactive,inactive and 11.9 µM (active),inactive and 54.5 µM (active),inactive,inactive

SMILES,Potency [1],Potency [2],Potency [3],Potency [4],Potency [5],Potency [6],Potency [7],Potency [8],outcome [9],outcome [10]
CCn1cc(C(=O)O)c(=O)c2ccc(C)nc21,inactive,,inactive,inactive,inactive,inactive,inactive,inactive,inactive,inactive
CC(=O)/C=C/C1=C(C)CCCC1(C)C,inactive,inactive,inactive,inactive,,inactive,inactive,inactive,inactive,inactive
CC(C)=CCC/C(C)=C/CO,inactive,inactive,inactive,inactive,,inactive,inactive,inactive,,
NCCNc1cccc2ccccc12,inactive,29.8 µM (active) and 54.4 µM (active) and 66.9 µM (active),,inactive,,,,inactive,inactive,inactive
CC1=NN(c2ccccc2)C(=O)C1,inactive,,inactive,inactive,,inactive,inactive,inactive,inactive,
Cc1cccc(Nc2cc(Cl)nc(SCC(=O)O)n2)c1C,inactive,inactive,inactive,,inactive,inactive,,inactive,inactive,
O=C(OCc1ccccc1)c1ccccc1,inactive,,inactive,inactive,inactive,inactive,inactive,inactive,inactive,inactive
C#C[C@]1(O)CC[C@H]2[C@@H]3CCc4cc(O)ccc4[C@H]3CC[C@@]21C,inactive and 48.2 µM (active),inactive,inactive,inactive,,inactive,inactive,inactive,inactive,inactive
C[C@]12C[C@H](O)[C@H]3[C@@H](CCC4=CC(=O)CC[C@@]43C)[C@@H]1CC[C@@H]2C(=O)CO,inactive,inactive,inactive,inactive,,inactive,inactive,inactive,inactive,
COc1ccccc1NC(=O)CC(C)=O,inactive,47.9 µM (active) and 27.3 µM (active),inactive,inactive,,inactive,inactive,inactive,inactive,inactive
COc1ccc(C(=O)c2ccccc2)c(O)c1,inactive,,inactive,inactive,inactive,inactive,inactive,inactive,inactive,inactive
CC(C)(C)CC(C)(C)c1ccc(O)c(-n2nc3ccccc3n2)c1,inactive,inactive,inactive,inactive,inactive,,inactive,inactive,inactive,inactive
O=C1OC(c2ccc(O)cc2)(c2ccc(O)cc2)c2ccccc21,inactive,,inactive,inactive,,inactive,,inactive,inactive,
CO[C@H]1C=CO[C@@]2(C)Oc3c(C)c(O)c4c(O)c(c(/C=N/N5CCN(C)CC5)c(O)c4c3C2=O)NC(=O)/C(C)=C\C=C[C@H](C)[C@H](O)[C@@H](C)[C@@H](O)[C@@H](C)[C@H](OC(C)=O)[C@@H]1C,23.7 µM (active) and 15.4 µM (active) and 15.5 µM (active),inactive,29.8 µM (active) and 27.4 µM (active) and 15.5 µM (active),inactive,,inactive,,inactive,inactive,inactive
C/C=C/c1ccc(O)c(OC)c1,inactive,inactive,inactive,inactive,,inactive,,inactive,inactive,
COc1ccc(O)cc1,inactive,inactive,inactive,,,inactive,,inactive,inactive,
CC1=C(/C=C/C(C)=C/C=C/C(C)=C/C(=O)O)C(C)(C)CCC1,inactive,inactive,inactive,0.535 µM (active),,inactive,,inactive,,
NC(=O)OCC(COC(N)=O)c1ccccc1,inactive,inactive,inactive,,,inactive,,inactive,inactive,
C[C@]12CC[C@@H]3c4ccc(O)cc4CC[C@H]3[C@@H]1CCC2=O,inactive,,inactive,,,inactive,,inactive,inactive,
CCc1cc(C(N)=S)ccn1,,,inactive,,,inactive,,inactive,inactive,
C[C@]12C=CC(=O)C=C1CC[C@@H]1[C@@H]2C(=O)C[C@@]2(C)[C@H]1CC[C@]2(O)C(=O)CO,,inactive,inactive,inactive,inactive,inactive,inactive,inactive,inactive,
NC(=O)c1ccc([N+](=O)[O-])cc1Cl,inactive,,inactive,inactive,inactive,inactive,inactive,inactive,inactive,

# From PubChem BioAssay (Tox21)
